Compound activity: PubChem BioAssay, National Center for Advancing Translational Sciences (NCATS)
The entries come from a sample that favours hits as a whole.
Pf Dd2 inh = inhibitors of Plasmodium falciparum Dd2 growth; Potency, µM (top dose mostly 28.9 µM), for the others: top-dose activity, negative = inhibition, hits mostly inhibitors; P. falciparum Dd2 growth, SYBR Green, 72 h; hit rate 4.3% among 120,000; active = well fitted inhibition curve with a large enough effect;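 note: plate controls were DMSO vehicle for no effect and reference drug for full effect; nearly all actives have a fitted effect of over 65% in size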
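Infected erythrocytes (Dd2, 0.3% parasitemia, 2.5% hematocrit final) are added to compound in RPMI-1640/Albumax II medium, grown 72 h at 37C in low oxygen, then lysed with saponin/Triton-X containing SYBR Green and read by fluorescence.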
* hit, by the source's call; i = inactive; [ ] = remark or other dose. Potency is the fitted concentration of half-maximal effect.

SMILES	Pf Dd2 inh
Cc1nnc(N2CCC(C(=O)N3CCCCC3)CC2)c2nn(-c3ccc(Cl)cc3)c(C)c12	10µM*
Cc1nn2c(c1-c1ccccc1-c1ccccc1)N(C(=O)c1cnccn1)CCC2	57%[44.1 µM]
O=C(CN1C(=O)COc2ccc(S(=O)(=O)N3CCCC3)cc21)N1CCN(c2ccccc2F)CC1	-7%
CCOC(=O)c1[nH]c(C)c(CCC(=O)N2CCN(c3cc(C)ccc3C)CC2)c1C	0.63µM*
O=C(Nc1ccc(Cl)c(-c2nc3ccccc3o2)c1)c1ccc(-c2cccc([N+](=O)[O-])c2)o1	-12%
CN(C)c1cnn(CC(=O)N2CCCC(c3ccc(Cl)cc3)C2)c(=O)c1 (configuration not stated)	-26%
CCN(CCO)C[C@@H]1CN(c2nccc(N)n2)C[C@@H]1CO	-11%
Cc1ccc(CNC(=O)Cn2ccn(-c3ccc(F)c(F)c3)c(=O)c2=O)cc1	11%
COc1ccc(Cn2c(C3CCN(C(=O)Cc4cccc(C)c4)CC3)n[nH]c2=O)cc1	-4%
COc1cc(C2CC(=O)Nc3c2c(C)nn3-c2nc(C)cc(C)n2)cc(OC)c1O (configuration not stated)	-26%
CCOC(=O)c1c(Nc2cccc(C)c2)nnc(-c2ccccc2)c1-c1ccccc1	i
COc1ccc(C(=O)N[C@@H]2CCC[C@@H]2C(=O)N2CCOCC2)cc1	30%
COc1ccccc1N1CCN(Cc2cc(COC(C)C)c3cccnc3c2O)CC1	1.6µM*
COc1cccc(C(=O)NC2CCN(c3cnn(CC4CC4)c(=O)c3)CC2)c1	i
COc1cccc(-c2cc(C(=O)Nc3cc(OC)c(OC)c(OC)c3)on2)c1	-13%[0.594 µM]
O=C(N1CCOCC1)N1CCCC(c2nnc3n2CCNC3)C1 (configuration not stated)	21%
COc1ccc(NC(=O)c2sc3nc4c(cc3c2N)CN(Cc2ccccc2)CC4)cc1OC	i
CCN(CC)Cc1ccc2c(c1)CN(C(=O)COc1ccc(C)cc1)CCO2	2.8µM*
O=C(Nc1ccc2n(c1=O)C[C@H]1C[C@@H]2CN(C(=O)c2ccc(-c3ccccc3)cc2)C1)c1ccco1	i
Cc1cc(C)c(CNC(=O)c2cc(-c3ccnn3C)cc3c2OCCN3C)c(=O)[nH]1	i
CN(C)Cc1cc(C[C@@H]2C[C@H](NC(=O)CC(C)(C)C)C2(C)C)no1	14µM*
Cc1cccc(NC(=O)CSc2nnc3[nH]c(=O)cc(C)n23)c1C	i
COc1ccc(-c2ccc3ncc(Nc4ccnc(N5CCOCC5)c4)n3n2)cc1OC	-1%[44.1 µM]
CN(CCO)C[C@@H]1CN(C(=O)c2nc3ccccc3[nH]c2=O)C[C@@H]1CO	-10%
COc1ccc(Cn2ccc3nc(C)c(C(=O)NCc4cccc(OC)c4)cc3c2=O)cc1	-25%
SMILES	Pf Dd2 inh
O=C(N[C@@H]1CN(Cc2ccc(F)cc2Cl)C[C@H]1CO)C1CCC1	8.9µM*
Cc1ccc(CSc2nnc(-n3c(=O)c(C#N)cc4c(=O)n5cc(C)ccc5nc43)s2)cc1	32%
COc1ccc(NC(=O)Cn2c(-c3ccccc3)nc(C)cc2=O)cc1OC	i
CCN1CCN(C(=O)c2ccc3nccn3c2)CC1	26%[44.1 µM]
Cc1cc(C[C@@H]2COC[C@@H]2NC(=O)c2ccc(-n3cnnc3)cc2)on1	5%
COc1ccc(C)cc1Nc1nc(-c2cccc(Cl)c2)c2c(n1)-c1ccccc1OC2	62%[0.594 µM]
CN(C)C(=O)[C@@H]1CN(Cc2cccnc2)C[C@H]1CO	15%
Cc1ccc(-c2nnc(Nc3cccc(O)c3)c3ccccc23)cc1S(=O)(=O)N1CCN(C)CC1	10µM*
Cc1ccsc1CN1CCc2c(sc3ncnc(N(C)C)c23)C1	5µM*
CCc1ccc(NC(=O)Cn2c(=O)c(-c3noc(C)n3)c3n(c2=O)CCCCC3)cc1	i
Cc1cc(O)c(C(c2ccccc2Cl)N2CCCCC2)c(=O)n1Cc1ccco1 (configuration not stated)	26%
O=C(CCc1conc1-c1cccc(F)c1)NCc1cccc(Cl)c1	i
Cc1cccc(NC(=O)C2CCCN(S(=O)(=O)c3ccc(Br)s3)C2)c1 (configuration not stated)	-25%
CCOC(=O)C1CCCN(c2nc3c(S(=O)(=O)c4ccc(CC)cc4)nnn3c3ccc(Cl)cc23)C1 (configuration not stated)	-30%
COCC(=O)N(C1CCOCC1)C1CCN(C(=O)c2ccc(OC)c(F)c2)CC1	20%
CNc1ccc(C)cc1C(=O)N1CCC2(CCCN(C)CC2)CC1	10µM*
Cc1ccc(C)c(N2CCN(CCCNC(=O)c3cnn(-c4ccccc4Cl)c3C3CCN(C(=O)OC(C)(C)C)CC3)CC2)c1	2.2µM*
COc1ccc(C(=O)N2CCC(OCC3CC3)C2)cn1 (configuration not stated)	-23%
COc1ccc(C2Cn3cnc(C(=O)N4CCC(C(=O)NC5CCCCCC5)CC4)c3CO2)cc1 (configuration not stated)	-22%
O=C(C1CCCCC1)N1C[C@@H]2C[C@H](C1)c1ccc(-c3cccc(C(F)(F)F)c3)c(=O)n1C2	-14%
